High-throughput results as filed in PubChem BioAssay.
Hits are enriched below; roughly 3.3% of the tested compounds scored in any of these assays.
Tb PYK inh – qHTS of Trypanosoma Brucei Inhibitors; pyruvate kinase (Trypanosoma brucei), Q57TT1; TbPYK enzyme, Kinase-Glo Plus ATP luminescence, 45 min; Potency, µM (titrated, usually from 76.8 µM), for the others: at the highest dose activity, negative = inhibition, usual class: inhibitors; 0.12% of 410,000 active; also: potency is read from the fitted curve at half-maximal effect; % is scaled to controls: 0 for no effect and ±100 for the full control effect; nearly all actives have a fitted effect of over 50% in size
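Readout: single end-point luminescence (Kinase-Glo Plus, 10 min). Reaction conditions were TbPYK/substrate plus 130 uM ADP, 45 min at RT, pH 7.2 TEA buffer. No-enzyme wells served as controls, and data were normalized before concentration-response fitting.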
SARS PLP yeast – qHTS of Yeast-based Assay for SARS-CoV PLP; S. cerevisiae expressing SARS-CoV PLpro, growth rescue; 0.19% of 330,000 active; Potency, µM (top dose mostly 32.9 µM), without a hit: at the top dose activity, positive = growth rescue, usual class: activators; AID 485353, 2010; calls by dose curve; also: potency is read from the fitted curve at half-maximal effect; 0% is about no effect; nearly all actives have a fitted effect of over 55% in size
RE007 growth inh – qHTS Assay for Inhibitors of the HIV-1 protein Vpr; 0.21% of 360,000 active; S. pombe RE007 Vpr strain, BacTiter-Glo ATP luminescence, 24 h; AID 651644, 2012; Potency, µM (top dose mostly 92.2 µM), for the others: top-dose activity change, negative = less growth, hits mostly inhibitors; active = well fitted falling curve with a large enough effect; inconclusive = small, poorly fitted or top-dose-only effect; inactive = no such curve, though single readings can be large or run the other way; also: potency is read from the fitted curve at half-maximal effect; % is scaled to controls: 0 for no effect and ±100 for the full control effect; nearly all actives have a fitted effect of over 50% in size
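Fission yeast strain RE007, carrying one chromosomally integrated HIV-1 vpr copy, was seeded at OD 0.01 in PMG+AL medium with 23 nL pinned compound. After 24 h at 30 °C and 99% humidity, viability was read by BacTiter-Glo luminescence.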
Sm TGR block – qHTS Assay for the Inhibitors of Schistosoma Mansoni Peroxiredoxins | Potency, µM (top dose mostly 114 µM), without a hit: at the top dose activity change, negative = inhibition, most hits filed as inhibitors | Schistosoma mansoni thioredoxin glutathione reductase (TGR), Q962Y6 | 3% of 360,000 active | purified TGR, DTNB reduction, TNB absorbance 405 nm; also: potency is read from the fitted curve at half-maximal effect; % is scaled to controls: 0 for no effect and ±100 for the full control effect; nearly all actives have a fitted effect of over 60% in size
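TGR 20 nM + NADPH 100 uM (dispensed conc.), cpd preinc 15 min RT; start with NADPH (500 uM addition) then DTNB (15 mM addition). Kinetic TNB absorbance, 405 nm filter. Four-parameter Hill fit across titration.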
NS1 function inh – qHTS Assay for Inhibitors of Influenza NS1 Protein Function. Potency, µM (titrated, usually from 46.1 µM), inactives show at the top dose activity, positive = more growth. 0.4% of 270,000 active. AID 2326, 2010; calls by dose curve; also: potency is read from the fitted curve at half-maximal effect; actives are rising curves; nearly all actives have a fitted effect of over 50% in size
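Read-out: OD600 growth recovery of NS1-expressing budding yeast. Cells grown overnight at 30C in -URA glucose medium, washed, resuspended and diluted 1:100 in 2% galactose assay medium, pH 6.0. Same strain lacking NS1 served as positive control.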
LmPK inh – qHTS Assay for Inhibitors of Leishmania Mexicana Pyruvate Kinase (LmPK) | Q27686 | purified LmPK, Kinase-Glo ATP luminescence, 1 h | Potency, µM (titrated, usually from 57.5 µM), inactives show top-dose activity change, negative = inhibition, hits mostly inhibitors | 0.37% of 290,000 active; also: potency is read from the fitted curve at half-maximal effect; % is scaled to controls: 0 for no effect and ±100 for the full control effect
Target sequence (Q27686 whole entry, looked up): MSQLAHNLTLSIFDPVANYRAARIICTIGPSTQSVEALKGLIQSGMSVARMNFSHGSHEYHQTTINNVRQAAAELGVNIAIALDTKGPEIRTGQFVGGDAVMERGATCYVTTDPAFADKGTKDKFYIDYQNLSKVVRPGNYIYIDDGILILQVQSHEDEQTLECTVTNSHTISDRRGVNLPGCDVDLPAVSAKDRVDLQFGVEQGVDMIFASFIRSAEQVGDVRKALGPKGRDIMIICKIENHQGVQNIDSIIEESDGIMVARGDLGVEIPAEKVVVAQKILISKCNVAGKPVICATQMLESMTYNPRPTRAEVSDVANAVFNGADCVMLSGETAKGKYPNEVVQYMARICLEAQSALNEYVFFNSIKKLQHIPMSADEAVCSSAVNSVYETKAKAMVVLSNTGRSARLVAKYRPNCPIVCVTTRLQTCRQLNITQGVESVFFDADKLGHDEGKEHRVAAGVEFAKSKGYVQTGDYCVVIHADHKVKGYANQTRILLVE
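qHTS format; LmPK 0.1 nM; substrates PEP 0.5 mM and ADP 0.1 mM. One-hour room-temperature incubation, then coupled luciferase luminescence; 0.5 nM enzyme wells mark activation.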
NS1 inh valid – Assay for Inhibitors of Influenza NS1 Protein Function: Hit Validation; shares compounds with NS1 function inh; influenza NS1 function cell assay, 15-point titration; activity change, negative = inhibition, % at 32.9 µM; 1,400 tested, under 10 active; calls by dose curve; also: 0% is about no effect
Starred values were filed as active, the others as inactive; u = inconclusive; x = no result shown; [ ] = dose if it differs, or a comment. Unless noted, calls follow the shape of the dose curve; as a rule, active = well fitted curve in the direction sought with a large enough effect; inconclusive = small, poorly fitted or top-dose-only effect, or another doubt; inactive = no such curve, though single readings can be large; an effect the other way counts as inactive or inconclusive.

SMILES	Tb PYK inh	SARS PLP yeast	RE007 growth inh	Sm TGR block	NS1 function inh	LmPK inh	NS1 inh valid
O=C(c1ccc2c(=O)n(CC3CCCO3)c(=S)[nH]c2c1)N1CCN(c2ccccc2)CC1 (configuration not stated)	-0.2%	-3.3%	26.0%	7.6%	u	4.3%	-0.3
COc1ccc(Br)c(/C=N/NC(=O)COc2ccc(-c3ccccc3)cc2)c1	-8.5%	x	13.8%	4.1%	u	5.5%	-12.5
CCCCN(C)S(=O)(=O)c1cc(-c2nnc3c4ccccc4c(C)nn23)ccc1C	0.3%	x	x	4.7%	x	x	x
CN(C)C(CNC(=O)c1cc(Br)ccc1Cl)c1ccco1 (configuration not stated)	5.6%	8.7%	4.3%	-17.2%	2µM*	0.6%	-14.7
O=C(/C=C/c1ccco1)NC(=S)Nc1cccc([N+](=O)[O-])c1	-4.5%	6.7%	-17.2%	44.7µM*	22.4µM*	4.2%	-0.1
NC(=O)[C@H](Cc1cc2ccccc2s1)NC(=O)[C@@H]1CC2(CC(c3cccc(NC(=O)[C@@H]4CCC(=O)N4)c3)=NO2)CN1C(=O)/C=C/Sc1ccccc1 (some centres not stated)	-6.3%	-1.8%	-4.0%	-20.0%	17.8µM*	1.7%	33.3
COc1ccc(C[C@H]2CN3C(=NC[C@@H]3C(C)C)N2C[C@H](C)NC(=O)c2ccc(C)c(Br)c2)cc1	-18.4%	0.4%	2.2%	14.6%	3.5%	1.3%	x
Cn1cccc1C(=O)NC(=O)COC(=O)c1ccc(O)cc1	-0.7%	4.3%	1.2%	-3.7%	10µM*	2.6%	-21.9
C[C@@H](O)[C@@H]1C(=O)N2C(C(=O)O)=C([C@H]3CCCO3)S[C@H]12	1.6%	x	x	x	x	x	x
CC1(C)SC(=S)N(NC(=O)Nc2ccccc2)C1N(O)C(=O)Nc1cccc2ccccc12 (configuration not stated)	-5.8%	4.0%	-5.0%	2.1%	22.4µM*	2.6%	9.4
COc1ccc(-c2cn[nH]c2N)c(OC)c1	-0.7%	-6.6%	1.4%	2.8%	8.91µM*	0.3%	1.4
CCCn1c(O)c(CN2CCCCC2)c(C)c(C#N)c1=O	-2.2%	1.0%	32.8%	-29.1%	13.4%	-0.5%	x
O=C(O)c1cc(Cl)c2c(c1)[C@@H]1C=CC[C@@H]1[C@H](c1ccc(S(=O)(=O)N3CCOCC3)cc1)N2	u	27.4%	-4.5%	14.1µM*	14.1µM*	-14.5%	29.6
Cc1ccccc1NC1=C/C(=N\S(=O)(=O)c2ccc(C(=O)O)cc2)c2ccccc2C1=O	3.1%	-5.4%	u	u	-4.9%	0.4%	x
CCS(=O)(=O)Nc1cccc(C2=NN(S(=O)(=O)c3ccccc3)C(c3cccs3)C2)c1 (configuration not stated)	-1.2%	5.4%	-7.5%	-1.0%	10µM*	4.9%	17.3
Cc1ccc(NC(=S)NNc2ccc([N+](=O)[O-])cc2S(=O)(=O)Nc2ccccc2C(=O)O)cc1C	u	0.9%	x	-18.9%	12.6µM*	-12.5%	32.0
CCN1CCc2c(sc(-n3cccc3)c2C(C)NC(=O)Nc2cc(Cl)c(OC)cc2OC)C1 (configuration not stated)	-5.3%	x	x	-6.4%	x	x	x
Cc1ccc(NC(=O)CSc2ncc3c(n2)-c2ccccc2N(C)S3(=O)=O)c(Cl)c1	1.4%	x	x	-9.9%	x	x	x
COc1ccc(NC(c2ccccc2)P(=O)(Oc2ccccc2)Oc2ccccc2)cc1 (configuration not stated)	-5.7%	-3.1%	0.1%	-1.0%	-6.6%	4.7%	x
CCc1ccc(C2C(C#N)=C(N)SC(N)=C2C#N)s1	-4.3%	-2.3%	-2.2%	-31.5%	u	8.6%	x
COc1cc2cc(C(c3nnnn3Cc3ccc(F)cc3)N3CCCCCC3)c(=O)[nH]c2cc1OC (configuration not stated)	u	3.4%	-10.6%	u	-12.9%	-1.4%	x
Nc1ccccc1C(=O)c1ccccc1	2.0%	-2.5%	-4.9%	5.6%	-4.3%	-0.4%	x
O=C(Cn1cc2c(n1)CCCC2)NCCCN1CCN(C2CCCCC2)CC1	-2.3%	2.7%	-4.6%	-13.5%	8.91µM*	3.4%	7.5
CCOc1ccc(C(=O)NCc2ccc3c(c2)CCN3C(=O)c2ccc(C)cc2)cc1OCC	0.7%	x	x	-2.6%	x	x	x
COc1cc(C)c(C(N)=O)c(OC)n1	-6.3%	-3.0%	4.5%	2.8%	u	4.7%	0.5
SMILES	Tb PYK inh	SARS PLP yeast	RE007 growth inh	Sm TGR block	NS1 function inh	LmPK inh	NS1 inh valid
CCn1nc(C(=O)OCc2cccc(S(=O)(=O)N(C)C)c2)c2ccccc2c1=O	-7.3%	1.4%	-1.7%	10.5%	u	1.6%	u
Cc1cccc(N2CCN(c3cc(C)nc4c(-c5ccc(Cl)cc5)c(C)nn34)CC2C)c1 (configuration not stated)	0.1%	x	x	4.3%	x	x	x
COc1cccc(CNC(=O)c2ccc(CNS(=O)(=O)c3ccc(C)cc3)cc2)c1	-4.0%	x	x	9.8%	x	x	x
CC(C)N(Cc1ccccc1)C(=O)C1CCCN(c2ncnc3onc(-c4ccc(F)cc4)c23)C1 (configuration not stated)	-0.9%	x	x	-1.5%	x	x	x
O=C(C=Cc1ccco1)c1ccc([N+](=O)[O-])cc1	-5.4%	x	-12.6%	x	x	x	x
COc1cccc(NC(=O)C(Sc2nnc(-c3ccncc3)n2-c2ccc(Cl)cc2)c2ccccc2)c1 (configuration not stated)	-18.6%	5.1%	-5.6%	1.4%	14.1µM*	0.0%	2.0
CCCCOc1ccc(OCCCN2CCOCC2)cc1	-3.6%	2.7%	1.9%	-0.2%	-19.5%	-2.0%	x
Cc1cccn2c(=O)c(/C=C(\C#N)C(N)=O)c(N3CCN(c4ccccc4)CC3)nc12	-8.2%	-2.4%	1.9%	-8.6%	0.7%	2.8%	x
N#CCCn1cc(C(CC(=O)c2ccc(Br)cc2)C(=O)O)c2ccccc21 (configuration not stated)	-7.6%	10.6%	19.0%	u	8.91µM*	11.3%	17.0
COc1ccc(N2C(=O)CS(=O)(=O)C23C(=O)N(Cc2ccc(F)cc2)c2ccc(C)cc23)cc1 (configuration not stated)	-5.0%	x	x	8.3%	x	x	x
O=C1Nc2cc(S(=O)(=O)N3CCCC3)ccc2N2CCCC12 (configuration not stated)	-10.8%	-0.3%	-7.7%	12.6µM*	12.6µM*	1.3%	33.0
CC(C)COc1ccc(C(=O)N2CCCCC2CCN2CCCCC2)cc1 (configuration not stated)	-7.6%	x	x	-2.6%	x	x	x
